# PubChem BioAssay (EPA / NIEHS)
# The source holds several records for some structures; these can differ, active in one and inactive in another. The source made the active and inactive calls. Rule for the calls: active = hit-call score of the fitted dose curve at least 0.9, where 1 is the maximum; inactive = score below 0.9.
# Read-out: Macrophage Inflammatory Protein-1 Alpha (MIP1a), CCL3 (gene 6348)
# Test: BSK_IMphg_MIP1a: BioMAP Diversity Plus: IMphg Assay for Macrophage Inflammatory Protein-1 Alpha (MIP1a) Biomarker Activity (AID 2284255)
# Conditions: primary human endothelial cells with macrophages
# Protocol: BSK_IMphg is a cell-based, multiplexed-readout assay that uses venular endothelial cells and macrophages, a human vascular primary cell, with measurements taken at 24 hours after chemical dosing in a microplate: 96-well plate.BSK_IMphg_MIP1a is an assay component measured in the BSK_IMphg assay. It measures MIP-1a antibody related to regulation of gene expression using ELISA technology.Data from the assay component BSK_IMphg_MIP1a was analyzed at the endpoint, BSK_IMphg_MIP1a, in the positive analysis fitting direction relative to DMSO as the negative control and baseline of activity. Using a type of binding reporter, gain or loss-of-signal activity can be used to understand protein changes. To generalize the intended target to other relatable targets, this assay endpoint is annotated to the 'cytokine' intended target family, where the subfamily is 'inflammatory factor'.
# The levels of cell surface (or secreted, indicated by the prefix "s") biomarker endpoints were measured by ELISA. Overt cytotoxicity to cells in confluent adherent cultures (all systems other than the BT system) was assessed by measuring total protein levels using sulforhodamine B (SRB) staining in parallel cultures at the time of biomarker measurements, indicated as SRB endpoints. For proliferation assays for adherent cell types, individual cell types are cultured at sub-confluence and relative cell numbers quantified by SRB staining at time points optimized for each system (48 h: 3C and CASM3C systems; 72 h: BT and HDF3CGF systems; 96 h: SAg system). SRB was performed by staining cells with 0.1% SRB after fixation with 10% TCA and reading wells at 560 nm.Viability and proliferation of PBMC (T cells) was quantified by Alamar Blue reduction for the SAg and BT systems. For PBMC viability (referred to as PBMC Cytotoxicity within the assay endpoint names), cells were plated (75,000/well in a 96-well plate) and then chemical samples added for 1 h before addition of activators, SEB and TSST-1 (20 ng/mL final concentration each). Cells were incubated for 90 h. Then, Alamar Blue (20 uL/well) (Invitrogen, Cat DAL1100) was added for 6 h, and the plates were read with a fluorescence microplate reader at 546/580 nm (excitation/emission). For PBMC proliferation, cells were plated and activated as above but incubated for only 16 h prior to addition of Alamar Blue. Plates were read after 6 h.
SMILES,outcome,AC50
FC(F)(F)C(F)(F)C(F)(F)C(F)(F)C(F)(F)C(F)(F)C(F)(F)C(F)(F)CCS,inactive,
O=S(=O)(O)C(F)(F)C(F)(F)C(F)(F)C(F)(F)C(F)(F)C(F)(F)C(F)(F)F,inactive,
Cc1ccc(S(=O)(=O)OCC(F)(F)C(F)(F)C(F)(F)C(F)(F)C(F)(F)C(F)F)cc1,inactive,
O=C(O)C(F)(OC(F)(F)C(F)(OC(F)(F)C(F)(OC(F)(F)C(F)(F)C(F)(F)F)C(F)(F)F)C(F)(F)F)C(F)(F)F (stereo not given),inactive,
OCCCC(F)(F)C(F)(F)C(F)(F)F,inactive,
FC(F)(F)C(F)(F)C(F)(F)C(F)(F)C(F)(F)C(F)(F)C(F)(F)I,inactive,
OCCCC(F)(F)C(F)(F)C(F)(F)C(F)(F)C(F)(F)C(F)(F)C(F)(F)F,inactive,37.5 µM (active)
C=CC(F)(F)C(F)(F)C(F)(F)C(F)(F)C(F)(F)C(F)(F)C(F)(F)C(F)(F)C=C,inactive,
O=C(O)C=C(C(F)(F)F)C(F)(F)F,inactive,
OCC(F)(F)C(F)(F)C(F)(F)C(F)F,inactive,
C=CC(F)(F)C(F)(F)C(F)(F)C(F)(F)C(F)(F)C(F)(F)C(F)(F)C(F)(F)F,inactive,
O=C(O)C(F)(F)C(F)(F)C(F)F,inactive,
O=P(O)(O)OCCC(F)(F)C(F)(F)C(F)(F)C(F)(F)C(F)(F)C(F)(F)F,inactive,
O=C(O)C(F)(F)C(F)(F)C(F)(F)C(F)(F)C(F)(F)C(F)(F)C(F)(F)C(F)(F)Cl,inactive,37.3 µM (active)
FC(F)(F)C(F)(F)C(F)(F)C(F)(F)C(F)(F)C(F)(F)C(F)(F)Br,inactive,
C=C(C)C(=O)OCCC(F)(F)C(F)(F)C(F)(F)C(F)(F)C(F)(C(F)(F)F)C(F)(F)F,inactive,
FC(F)(F)C(F)(F)C(F)(F)C(F)(F)CCI,inactive,
C=C(C)C(=O)OCC(F)(F)C(F)(F)C(F)(F)C(F)(F)C(F)(F)C(F)(F)C(F)(F)F,inactive,
FC(F)(F)C(F)(F)C(F)(F)C(F)(F)C(F)(F)C(F)(F)CC1CO1 (stereo not given),inactive,

SMILES,outcome,AC50
O=C(O)C(F)(F)C(F)(F)OC(F)(F)F,inactive,
FC(F)(F)C(F)(F)CNCC(F)(F)C(F)(F)F,inactive,
CC(C)(C)C(=O)CC(=O)C(F)(F)C(F)(F)C(F)(F)F,inactive,44.2 µM (active)
OCC(F)(F)C(F)(F)C(F)(F)F,inactive,
CCO[Si](CCC(F)(F)C(F)(F)C(F)(F)C(F)(F)C(F)(F)C(F)(F)F)(OCC)OCC,inactive,
NC(=O)C(F)(F)C(F)(F)C(F)(F)C(F)(F)F,inactive,
C=C(C)C(=O)OCC(F)(F)C(F)(F)C(F)(F)F,inactive,
O=C(O)C(F)(F)C(F)(F)C(F)(F)F,inactive,
FC(F)(F)C(F)(F)C(F)(F)C(F)(F)C(F)(F)C(F)(F)CCS,inactive,
FC(F)(Br)C(F)(F)C(F)(F)C(F)(F)C(F)(F)C(F)(F)Br,inactive,
FC(F)(F)C(F)(F)C(F)(F)N(C(F)(F)C(F)(F)C(F)(F)F)C(F)(F)C(F)(F)C(F)(F)F,inactive,
O=C(O)C(F)(OC(F)(F)C(F)(OC(F)(F)C(F)(F)C(F)(F)F)C(F)(F)F)C(F)(F)F (stereo not given),inactive,
FC(F)(F)C(F)(F)C(F)(F)C(F)(F)C(F)(F)CCI,inactive,
FC1CC(F)(F)C(F)(F)C1(F)F (stereo not given),inactive,
C=CC(=O)OCC(F)(F)C(F)(F)C(F)(F)C(F)(F)C(F)(F)C(F)(F)C(F)(F)F,inactive,
C=CC(=O)OCC(F)(F)C(F)(F)C(F)(F)C(F)(F)COC(=O)C=C,inactive,
O=C(O)C(F)(F)C(F)(F)C(F)(F)C(F)(F)C(F)(F)C(F)(F)C(F)(F)C(F)(F)C(F)(F)C(F)(F)C(F)(F)C(F)(F)C(F)(F)F,inactive,
O=S(=O)(OCC(F)F)C(F)(F)F,inactive,
